S2 tox: cell viability loss in ATXN counter-screen. S2 cells (HEK-293 line with an ATXN2-luciferase reporter) viability, CellTiter-Fluor protease fluorescence, 24 h. Potency, µM (series often up to 56.7 µM), hits mostly cytotoxic. AID 651635. actives 0.49% (n = 400,000); note: nearly all actives have a fitted effect of over 40% in size
TGFb SMAD3 inh: blocks TGF-b signaling | HepG2 CAGA-GFP TGF-b/SMAD3 reporter, GFP fluorescence, 18 h; TGF-beta stimulated, 500 pg/mL final | Potency, µM (titrated, usually from 46.1 µM), for the others: top-dose activity, negative = inhibition, usual class: inhibitors | actives 1.2% (n = 410,000) | AID 588855; note: % is set by controls: 0 for no effect and ±100 for the full control effect; nearly all actives have a fitted effect of over 65% in size
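HEPG2 CAGA-GFP, 1000 cells/well; 2 h settle, 37 C; cpd via pin tool; TGF-b 500 pg/mL final; 18 h, 37 C; GFP imaging ex488/em500-530; %Activity normalised to -TGF-b and +DMSO controls; CRC fit, curve class.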
ALOX12 inh: ALOX12 (human) lipoxygenase inhibition; P18054; purified 12hLO, xylenol orange hydroperoxide absorbance; Potency, µM (highest dose often 108 µM), for the others: at the top dose activity change, negative = inhibition, most hits filed as inhibitors; actives 1.1% (n = 580,000); note: % is set by controls: 0 for no effect and ±100 for the full control effect
Target sequence (P18054 whole entry, looked up): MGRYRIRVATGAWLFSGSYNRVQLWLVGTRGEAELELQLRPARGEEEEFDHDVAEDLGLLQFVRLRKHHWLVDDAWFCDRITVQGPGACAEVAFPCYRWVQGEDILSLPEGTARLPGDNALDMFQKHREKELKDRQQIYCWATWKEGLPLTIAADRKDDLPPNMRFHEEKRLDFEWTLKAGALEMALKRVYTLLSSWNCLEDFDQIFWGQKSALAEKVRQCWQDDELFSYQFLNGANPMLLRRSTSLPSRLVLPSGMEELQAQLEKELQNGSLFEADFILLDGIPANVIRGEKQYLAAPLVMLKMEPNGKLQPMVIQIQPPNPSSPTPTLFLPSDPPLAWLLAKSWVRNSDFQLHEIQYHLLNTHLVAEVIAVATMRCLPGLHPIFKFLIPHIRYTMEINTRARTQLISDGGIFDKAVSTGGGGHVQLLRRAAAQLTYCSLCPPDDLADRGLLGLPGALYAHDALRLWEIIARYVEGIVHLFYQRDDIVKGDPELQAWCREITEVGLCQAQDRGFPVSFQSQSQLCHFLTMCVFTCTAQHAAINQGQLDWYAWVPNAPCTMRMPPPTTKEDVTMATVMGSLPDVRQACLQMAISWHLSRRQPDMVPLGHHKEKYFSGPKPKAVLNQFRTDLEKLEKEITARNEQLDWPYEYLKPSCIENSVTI
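Purified human 12hLO at 150 nM in 25 mM Hepes, 0.01% Triton X-100, pH 7.0, preincubated 15 min at room temperature with compound. Reaction started with 40 uM arachidonic acid, 30 min at room temperature. Hydroperoxide measured by Fe-xylenol orange, 573/405 nm absorbance ratio.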
ATXN2 expr inh: reduces ATXN2 reporter expression in HEK-293 cells | HEK-293 ATXN2-luciferase reporter, luminescence, 24 h | Potency, µM (highest dose often 57 µM), for inactives: top-dose activity change, negative = inhibition, most hits filed as inhibitors | actives 0.72% (n = 360,000) | AID 1745845; note: % is set by controls: 0 for no effect and ±100 for the full control effect; nearly all actives have a fitted effect of over 55% in size
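qHTS (up to 57 uM final) was run with 24 h compound exposure of reporter cells at 37 °C. Each well was multiplexed: SteadyGlo luminescence measured ATXN2-luciferase expression after a fluorogenic Gly-Phe-AFC viability readout (25 uM final).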
HepG2 viability: kills HepG2 cells in TGF-b inhibitor counter-screen | actives 0.76% (n = 410,000) | Potency, µM (titrated, usually from 46.1 µM), without a hit: at the top dose activity change, negative = cytotoxicity, most hits filed as cytotoxic | HepG2 CAGA-GFP viability, ATP luminescence, 18 h
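CellTiter-Glo luminescence gave cytotoxicity after 18 hours at 37 degrees C. The cells were HepG2 CAGA-GFP in 1% FBS DMEM, stimulated with 500 pg/mL TGF-beta after compound addition. %Activity was normalised to no-cell wells (complete cell-killing) and DMSO (no toxicity), and curves were fitted and classified.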
Numbers without * were called inactive; i = inactive; ? = inconclusive; . = no result shown; [ ] = another dose, or the depositor's remark. Shown are actives, neighbours in structure and some others; about 2.7% of the full set was active somewhere. Calls come from the whole dose curve; as a rule, active = well fitted curve in the direction sought with a large enough effect; inconclusive = small, poorly fitted or top-dose-only effect, or another doubt; inactive = no such curve, though single readings can be large; an effect the other way counts as inactive or inconclusive. Potency is the fitted concentration of half-maximal effect.

SMILES	S2 tox	TGFb SMAD3 inh	ALOX12 inh	ATXN2 expr inh	HepG2 viability
CC(=O)n1cc(N(C(=O)CCl)c2ccc(C)cc2)c2ccccc21	10µM*	5.6µM*	?	8.9µM*	5µM*
CCCCN(C(=O)c1ccc(-c2ccc(Cl)cc2)o1)c1c(N)n(CCCC)c(=O)[nH]c1=O	?	-6%	?	.	2%
COc1cc(OC)nc(C(NC(=O)C2CCN(Cc3c[nH]c4ccccc34)CC2)c2ccc(Cl)cc2)n1 (stereo not given)	.	?	?	?	10µM*
COc1ccc(CC(=O)N2Cc3ccccc3CC3(CCN(C)CC3)C2)cc1	.	.	11%[6.33 µM]	.	.
O=C(Nc1nc(-c2ccc(F)c(F)c2)cs1)Nc1ccc(F)cc1F	?	-10%	0%	5µM*	11%
O=C(/C=C/c1ccccc1Cl)c1ccccc(=O)c1O	?	?	?	25µM*	-32%
Nc1nc(N)c2c(ccc3nccc32)[nH]1	?	?	7%	.	1.3µM*
CC(=O)NC(c1ccccc1)c1cc([N+](=O)[O-])c2cccnc2c1O (stereo not given)	?	?	?	?	3%
S=C(Nc1ccccc1Cl)NC1CCN(Cc2ccccc2)CC1	i	-34%	-22%	-13%	-41%
COc1cc(C(=O)/C=C/c2ccc(SC)cc2)ccc1O	.	.	40µM*	.	.
Cc1noc2nc(C(C)C)cc(C(=O)NC3CCCc4c3[nH]c3ccccc43)c12 (stereo not given)	.	.	32µM*	.	.
Cc1ccc(OCC(=O)Nc2ccc(Cl)cc2)c(-n2nc3ccccc3n2)c1	.	5%	11%	35µM*	-36%
CCOc1ccc(CCN2CN(CC)CNC2=S)cc1OCC	i	-20%	-7%	-23%	8.9µM*
NNC(=S)Nc1ccc(Cl)cc1	i	5%	?	-14%	-23%
O=C(NCCC1=CCCCC1)C1CC(=O)N(C2CCCCC2)C1 (stereo not given)	i	2.8µM*	-10%	5%	5%
CS(=O)(=O)c1ccc(Nc2cc3c(cn2)cc(-c2ccccc2)n3Cc2ccccc2)cc1	.	.	-4%	.	.
Cc1nc2ccc(S(=O)(=O)NCc3ccccc3)cc2s1	.	.	13%	.	.
CCNC(=O)NC(=O)C(C)N(C)CC(=O)Nc1ccc(O)cc1 (stereo not given)	.	.	9%	.	.
Cc1ccc(C)c(N2CCN(CC3CCCCC3)CC2)c1	?	-9%	4.5µM*	-33%	-2%
COc1ccc(-c2cc(-c3ccccc3)n[nH]2)c(O)c1	?	?	?	132%	-40%
Cc1cc(C)c2oc(C(=O)Nc3ccc(S(=O)(=O)Nc4cc(C)nc(C)n4)cc3)cc(=O)c2c1	.	.	23%	.	.
CCCCCc1c2c(cc(O)c1C(=O)O)OC(=O)c1c(cc(OC)cc1C(=O)CCCC)O2	.	20µM*	.	?	-69%
CC(C)c1ccc(OCCCCCN2CCOCC2)cc1	i	-6%	?	18%	-36%
Cc1cccc(Cn2c(Cc3ccccc3)nc3ccccc32)c1	?	-11%	-11%	-1%	-85%
COc1cc(-c2nc(-c3ccc(NC(=O)c4ccc(Br)o4)cc3)no2)cc(OC)c1OC	?	-12%	-21%	-38%	-65%
SMILES	S2 tox	TGFb SMAD3 inh	ALOX12 inh	ATXN2 expr inh	HepG2 viability
CN(C)CCN(CC1CCCCC1)C(=O)Nc1ccc(F)cc1	.	.	-1%	.	.
Cc1ccc(NC(=O)c2nc[nH]c2C(=O)N[C@H](C)c2ccccc2)cc1	?	?	?	?	-64%
Cn1nccc1-c1ccn[nH]1	.	.	14%	.	.
Cc1cc(Br)cn2c(Cc3ccsc3)c(-c3ccco3)nc12	?	6.3µM*	?	?	16µM*
CCNC(=S)NCC12CC3CC(CC(C3)C1)C2	.	.	40µM*	.	.
C=CCn1c(-c2cccnc2)n[nH]c1=S	i	4%	-22%	11%	3%
O=C(Nc1ccccc1)Nc1cccc(NC(=O)Nc2ccccc2)c1F	i	0%	0%	3%	-36%
CCc1ccc(CN(Cc2cn[nH]c2-c2ccc(OC)cc2)C(=O)Nc2ccc(C)c(F)c2)cc1	.	10µM*	2%	.	-43%
Cc1ccc2oc(-c3cc(NC(=O)/C=C/c4ccco4)ccc3Cl)nc2c1	i	2%	?	14%	-11%
COc1ccc(Oc2c(C)oc3cc(OCC(=O)N4CCCC4)ccc3c2=O)cc1	.	.	-11%	.	.
Fc1cccc(NC(=S)Nc2cccc3ccccc23)c1	i	0%	?	17%	-6%
Cc1ccc(-c2nc3nc(CN4CCCC4)cc(=O)n3[nH]2)cc1	.	.	-6%	.	.
CC1CCCN(c2nc3c(c(=O)n(C)c(=O)n3C)n2CC(=O)O)C1 (stereo not given)	.	.	-9%	.	.
CS[C@H]1SC[C@@H]2C(=O)N(C)[C@H](C(C)C)C(=O)OC[C@H](NC(=O)c3cnc4ccccc4n3)C(=O)N[C@H](C)C(=O)N(C)[C@@H]1C(=O)N(C)[C@H](C(C)C)C(=O)OC[C@H](NC(=O)c1cnc3ccccc3n1)C(=O)N[C@H](C)C(=O)N2C	.	.	?	0.011µM*	.
OCC1(CC2CC2)CCCN(Cc2cccc(OCc3ccccn3)c2)C1 (stereo not given)	.	.	-19%	.	.
O=C(N/N=C/C=C\c1ccco1)c1ccccn1	i	?	0%	38%	-1%
COc1ccc(-c2c(C)oc3cc(OCCN4CCN(CCO)CC4)ccc3c2=O)cc1	.	.	-3%	.	.
O=C(O)COc1ccccc1C=NNc1ccc([N+](=O)[O-])cc1S(=O)(=O)Nc1ccc(Cl)cc1	i	?	35µM*	16%	-16%
COc1ccc(CCNc2nc(C)nc3c2oc2ccccc23)cc1OC	i	-9%	-18%	?	-24%
CCc1ccc(-c2csc(NC(=O)c3ccc4c(c3)NC(=O)C(C)S4)n2)cc1 (stereo not given)	.	.	-6%	.	.
Cc1ccccc1NC(=O)c1c(C)[nH]c(=S)c(C#N)c1-c1ccco1	i	-15%	-24%	-1%	-3%
Cc1cccc(NC(=S)NCc2ccc3c(c2)cc(C)n3C)c1C	?	?	35µM*	-7%	-44%
CCC1(N2CCN(S(=O)(=O)c3ccc4c(c3)CCCC4)CC2)CCN(C(=O)NC)C1 (stereo not given)	.	.	32µM*	.	.
C1CCC(CNCCN2CCNCC2)CC1	.	.	-3%	.	.
